Sfp PPTase inh – inhibitors of Bacillus subtilis Sfp phosphopantetheinyl transferase; hit rate 3.5% among 310,000; Potency, µM, hits mostly inhibitors; Q9F4F7; Biochemical Sfp PPTase activity, qHTS;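 also: the enzyme is Sfp with the accession as filed and its product quenches rhodamine fluorescence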
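Sfp 15 nM + cpd, 15 min RT; start w/ rhodamine-CoA 5 uM, BHQ-2-YbbR 12.5 uM (final); 50 mM Hepes pH 7.6, 10 mM MgCl2, 0.01% NP-40, 0.01% BSA; read 525/598 nm at 0 and 30 min.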
HP1b binding inh – inhibitors of HP1-beta chromodomain binding to methylated histone tails. P83916. AlphaScreen HP1-beta / biotin-H3K9me3 peptide binding. Potency, µM (highest dose often 114 µM), hits mostly inhibitors. hit rate 0.56% among 390,000; also: nearly all actives have a fitted effect of over 70% in size
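HP1-beta protein (50 nM final) preincubated 30 min at room temperature with biotinylated H3(1-18)K9me3 peptide (50 nM) in PBS pH 7.4, 0.01% Tween-20, then compound added for 30 min. AlphaScreen streptavidin donor/nickel chelate acceptor beads (10 ug/mL final), 30 min dark, luminescence read.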
G9a block – blocks human histone lysine methyltransferase G9a; hit rate 8.8% among 350,000; Potency, µM (series often up to 102 µM), hits mostly inhibitors; Q96KQ7; G9a H3K9 monomethylation, AlphaScreen, 2 h; also: nearly all actives have a fitted effect of over 75% in size
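AlphaScreen detection with an anti-monomethyl H3K9 antibody quantified product after a 2 h room-temperature reaction containing 500 nM biotinylated H3K9 peptide, 20 µM SAM and 20 nM enzyme, which had been preincubated 15 min with compound.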
BAZ2B inh – inhibitors of human BAZ2B bromodomain; hit rate 4.4% among 360,000; AlphaScreen BAZ2B-H3K14Ac peptide displacement; Q9UIF8; Potency, µM (series often up to 114 µM), actives largely listed as inhibitors; also: nearly all actives have a fitted effect of over 60% in size
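Complex of BAZ2B and biotin-H3K14Ac (50 nM apiece) forms over 30 min at RT, then faces library compounds up to 110 uM for another 30 min; AlphaScreen beads added, 20 min dark incubation, luminescence read.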
JMJD2A Tudor inh – JMJD2A Tudor domain (human) inhibition. O75164. AlphaScreen JMJD2A-Tudor / H3K4me3 peptide binding. Potency, µM (highest dose often 114 µM), hits mostly inhibitors. hit rate 4.4% among 390,000; also: nearly all actives have a fitted effect of over 50% in size
Target sequence (O75164 whole entry, looked up, the tested form may be a part): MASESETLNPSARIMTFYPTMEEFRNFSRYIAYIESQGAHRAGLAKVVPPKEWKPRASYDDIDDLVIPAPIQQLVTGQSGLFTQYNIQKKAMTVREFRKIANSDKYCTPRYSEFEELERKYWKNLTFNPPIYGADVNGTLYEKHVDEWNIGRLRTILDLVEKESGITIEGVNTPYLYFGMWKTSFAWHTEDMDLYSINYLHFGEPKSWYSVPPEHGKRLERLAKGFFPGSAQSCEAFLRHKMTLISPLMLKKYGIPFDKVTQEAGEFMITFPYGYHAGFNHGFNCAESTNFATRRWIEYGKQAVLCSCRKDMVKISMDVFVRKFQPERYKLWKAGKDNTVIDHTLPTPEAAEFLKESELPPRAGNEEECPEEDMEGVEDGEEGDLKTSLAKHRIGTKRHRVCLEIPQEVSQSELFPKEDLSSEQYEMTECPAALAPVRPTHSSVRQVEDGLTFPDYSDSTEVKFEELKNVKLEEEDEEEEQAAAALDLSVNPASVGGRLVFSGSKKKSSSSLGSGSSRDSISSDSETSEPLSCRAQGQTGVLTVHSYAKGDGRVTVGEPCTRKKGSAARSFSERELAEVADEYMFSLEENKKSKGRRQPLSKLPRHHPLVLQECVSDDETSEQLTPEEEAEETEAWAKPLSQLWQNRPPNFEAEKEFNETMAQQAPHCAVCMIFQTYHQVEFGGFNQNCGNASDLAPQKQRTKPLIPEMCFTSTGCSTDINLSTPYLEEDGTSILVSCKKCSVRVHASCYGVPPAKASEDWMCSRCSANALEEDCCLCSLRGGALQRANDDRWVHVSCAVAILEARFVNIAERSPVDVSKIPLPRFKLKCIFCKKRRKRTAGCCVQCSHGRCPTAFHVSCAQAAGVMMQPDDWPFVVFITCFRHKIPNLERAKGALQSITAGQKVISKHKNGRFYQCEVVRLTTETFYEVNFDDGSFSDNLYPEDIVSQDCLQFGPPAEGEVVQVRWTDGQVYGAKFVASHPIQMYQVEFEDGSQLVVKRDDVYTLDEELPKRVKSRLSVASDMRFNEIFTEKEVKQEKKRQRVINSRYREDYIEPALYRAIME
L3MBTL1 inh – inhibitors of human L3MBTL1. AlphaScreen L3MBTL1–H3K9me1 peptide binding. Potency, µM (doses to about 57.1 µM), most hits filed as inhibitors. hit rate 0.66% among 230,000. AID 485360; also: nearly all actives have a fitted effect of over 60% in size
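L3MBTL1 (50 nM) pre-complexed 30 min with biotinylated H3(1-15)K9me1 peptide (75 nM), then compounds added for 30 min at room temperature; AlphaScreen streptavidin donor/nickel chelate acceptor beads (10 ug/mL final) read after 30 min dark incubation.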
Large screens that a line does not name were inactive. A selection: hits, their analogues and other compounds. The true share with any hit is near 12%. Calls follow the shape of the dose curve; as a rule, active = well fitted curve in the direction sought with a large enough effect; inconclusive = small, poorly fitted or top-dose-only effect, or another doubt; inactive = no such curve, though single readings can be large; an effect the other way counts as inactive or inconclusive.

OCC1OC(c2ccccc2)C=CC1Oc1cc(Cl)cc(Cl)c1 (stereo not given)	none (no result: HP1b binding inh, G9a block, BAZ2B inh, JMJD2A Tudor inh, L3MBTL1 inh)
COC(=O)c1nc(Nc2cc(F)cc(F)c2)nc(NC2CCCC2)n1	none (no result: Sfp PPTase inh, HP1b binding inh, G9a block, BAZ2B inh, L3MBTL1 inh)
N#CC1=C(N)Oc2cc(Nc3ccccc3)ccc2C1c1ccncc1 (stereo not given)	BAZ2B inh inconclusive, JMJD2A Tudor inh 79µM (no result: G9a block)
Cc1nc2ccn(Cc3ccco3)c(=O)c2cc1C(=O)N1CCN(c2ccc(F)cc2)CC1	none (no result: Sfp PPTase inh, L3MBTL1 inh)
COc1ccc(C2CC(=O)C3=C(C2)NC(C)=C(C#N)C3c2ccc(N(C)C)cc2)cc1 (stereo not given)	HP1b binding inh inconclusive, G9a block 13µM, BAZ2B inh inconclusive, JMJD2A Tudor inh inconclusive, L3MBTL1 inh inconclusive
CCCCn1nnnc1SCC(=O)c1cc(Cl)ccc1OC	none
O=S(=O)(c1ccc2c(c1)OCCO2)N1CCN(S(=O)(=O)c2cc(F)c(F)cc2F)CC1	none (no result: Sfp PPTase inh, HP1b binding inh, G9a block, BAZ2B inh, L3MBTL1 inh)
COc1ccc(C2NC(Cc3ccccc3)(C(=O)O)C3C(=O)N(c4ccccc4OC)C(=O)C23)cc1 (stereo not given)	G9a block 50µM (no result: L3MBTL1 inh)
Cn1nccc1C(=O)NC(=S)Nc1cc(Cl)cc(Cl)c1	G9a block inconclusive, JMJD2A Tudor inh 22µM (no result: L3MBTL1 inh)
CCCCNC(=O)CSc1nc2cc3c(cc2c(=O)n1CCCCCC(=O)NCc1ccc(OC)cc1)OCO3	none (no result: Sfp PPTase inh, L3MBTL1 inh)
COc1ccccc1NC(=O)C1(C)Cc2ccccc2C(=O)O1 (stereo not given)	G9a block 50µM
CCOC(=O)c1c(C=O)c(C)n(Cc2ccc(Cl)cc2)c1C	JMJD2A Tudor inh inconclusive (no result: L3MBTL1 inh)
Nc1nc(-c2ccc(Cl)cc2)c(N=Nc2ccc(S(=O)(=O)N3CCOCC3)cc2)s1	HP1b binding inh inconclusive, G9a block inconclusive, BAZ2B inh 7.1µM, JMJD2A Tudor inh inconclusive
Cc1ccc(C2/C(=C(/O)c3ccc(Br)cc3)C(=O)C(=O)N2Cc2ccco2)o1 (stereo not given)	Sfp PPTase inh 3.5µM, JMJD2A Tudor inh inconclusive, L3MBTL1 inh inconclusive
O=C(Cn1ncc2c3ccccc3n(Cc3ccc(Cl)cc3)c2c1=O)NCc1cccs1	none (no result: Sfp PPTase inh, L3MBTL1 inh)
CCCCCNC(=O)c1ccc(NS(=O)(=O)c2ccc3[nH]c(=O)[nH]c3c2)cc1	G9a block 31.6µM, JMJD2A Tudor inh inconclusive (no result: L3MBTL1 inh)
Nc1nc(=S)c2ncn([C@H]3O[C@@H](CO)[C@@H](O)[C@@H]3O)c2[nH]1	Sfp PPTase inh 11µM, G9a block inconclusive (no result: HP1b binding inh, BAZ2B inh, JMJD2A Tudor inh, L3MBTL1 inh)
Cn1cccc1C(=O)N1CCC[C@@]2(CCN(Cc3ccccc3)C2)C1	none (no result: HP1b binding inh, BAZ2B inh, JMJD2A Tudor inh, L3MBTL1 inh)
CC1(C)CC(=O)c2sc(NS(=O)(=O)c3ccc(Br)cc3)nc2C1	G9a block 50.1µM
O=c1ccc(-c2nc3ccccc3n2Cc2ccc(Cl)cc2)c[nH]1	none (no result: L3MBTL1 inh)
COc1ccc(N2CCN(S(=O)(=O)c3cccc4nsnc34)CC2)cc1	BAZ2B inh inconclusive, JMJD2A Tudor inh 56.2µM (no result: L3MBTL1 inh)
Cc1ccc(C(=O)NCCNS(=O)(=O)c2ccccc2[N+](=O)[O-])cc1	none
CCNC(=S)/N=C(/Nc1ccccc1)Nc1nc(C)cc(C)n1	Sfp PPTase inh 4.47µM, BAZ2B inh inconclusive (no result: G9a block)
CCOC(=O)c1cnc2ccc(OCC)cc2c1NCCCN1CCOCC1	G9a block inconclusive
CC(=O)Nc1ccc(S(=O)(=O)Nc2nnc(Cc3ccc(Cl)cc3)s2)cc1	Sfp PPTase inh inconclusive, G9a block 22.4µM (no result: L3MBTL1 inh)
CCC/C(C#Cc1ccsc1)=C1/c2ccccc2C(=O)N1c1ccccc1	none (no result: Sfp PPTase inh, G9a block, BAZ2B inh)
COc1cc(NC(=O)Cn2cnc3sc(C)c(S(=O)(=O)N4CCC(C)CC4)c3c2=O)cc(OC)c1OC	none (no result: Sfp PPTase inh, L3MBTL1 inh)
Cn1c(SCC#N)nnc1-c1cnccn1	G9a block 1.4µM
CCOC(=O)CSC1=NC(=O)/C(=C\c2ccc(OC(C)=O)cc2)S1	Sfp PPTase inh inconclusive, G9a block 39.8µM
N#C/C(=C(/O)COC(=O)c1ccc(C#N)cc1)c1nc2ccccc2s1	Sfp PPTase inh 50µM, G9a block inconclusive, BAZ2B inh inconclusive, JMJD2A Tudor inh inconclusive
O=[N+]([O-])c1ccc(Oc2cc(NC3CCCCCCC3)c([N+](=O)[O-])cc2[N+](=O)[O-])cc1	G9a block 39.8µM, BAZ2B inh inconclusive, JMJD2A Tudor inh inconclusive
COc1ccc(CNC(=O)c2ccc(Br)o2)cc1	G9a block 20µM
CC(=O)c1ccc(OCC(=O)NC(=O)NC2CCCCC2)cc1	none (no result: L3MBTL1 inh)
CC(=O)c1ccc(N2CCN(S(=O)(=O)c3cccc4nsnc34)CC2)cc1	HP1b binding inh inconclusive, JMJD2A Tudor inh inconclusive
COc1ccccc1NC(=O)CCN1C(=O)/C(=C/c2cc(OC)c(OC)c(OC)c2)SC1=S	Sfp PPTase inh 45µM
COc1ccc(NC(=S)NNC(=O)COc2ccc(Cl)cc2Cl)cc1	G9a block 20µM, JMJD2A Tudor inh inconclusive
CCNC(=S)NC(=NCc1cccnc1)Nc1nc(C)cc(C)n1	Sfp PPTase inh 25.1µM (no result: G9a block)

From PubChem
